Results filed as inconclusive are left out. The source made the active and inactive calls. Rule for the calls: active = hit-call score of the fitted dose curve at least 0.9, where 1 is the maximum; inconclusive = response in the unintended direction; inactive = score below 0.9.

This is an account of results in PubChem BioAssay (EPA / NIEHS).

The target in experiment [1] is Neuropeptide Y receptor type 2 (Homo sapiens) (UniProt P49146). Nature of the experiment: NVS_GPCR_hNPY2: NovaScreen (NVS) G Protein-Coupled Receptor Assay for human Neuropeptide Receptor Y2 (NPY2) (AID 2283277). An outline of the steps: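 Chemicals were first tested in duplicate at 25 uM, then actives in singleton concentration series to 50 uM. Tracer binding to SK-N-MC-derived protein measured cell-free after 1 h via filter scintillation; signal loss relative to DMSO.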

The target of experiment [2] is human Thromboxane A2 Receptor (TXA2), TBXA2R (gene 6915) (UniProt P21731). Nature of the experiment: NVS_GPCR_hTXA2: NovaScreen (NVS) G Protein-Coupled Receptor Assay for human Thromboxane A2 Receptor (TXA2) (AID 2283282).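 Note: actives reduce bound radioligand signal relative to DMSO baseline.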 An outline of the steps: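 Biochem binding, human platelets, cell-free; competitive radioligand displacement; 1 h; filter radiodetection. 25 uM duplicate primary, conc. series secondary; DMSO neg. ctrl.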

For experiment [3], the system named is rabbit Platelet Activating Factor Receptor (PAF), gene 100354046. Put plainly: NVS_GPCR_rabPAF: NovaScreen (NVS) G Protein-Coupled Receptor Assay for rabbit Platelet Activating Factor Receptor (PAF) (AID 2283287). An outline of the steps: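 Rabbit platelet membrane preparation; radioligand displacement read by filter-based scintillation counting 1 h after dosing, loss of signal versus DMSO. Primary screen in duplicate at 25 uM, actives followed up in concentration series.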

In experiment [4] the target is human Opioid Receptor Mu (Opiate Mu), OPRM1 (gene 4988) (UniProt P35372). Put plainly: NVS_GPCR_hOpiate_mu: NovaScreen (NVS) G Protein-Coupled Receptor Assay for human Opioid Receptor Mu (Opiate Mu) (AID 2283290).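 Note: hits lower bound tracer signal versus DMSO meaning displacement of the ligand.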 An outline of the steps: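 Cell-free radioligand binding to membranes from CHO cells expressing the receptor; bound tracer measured by filter-based scintillation counting 2.5 hours after dosing. Loss of signal versus DMSO baseline reflects displacement; primary screen at 25 uM in duplicate, actives followed up in concentration series.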

The target in experiment [5] is Muscarinic acetylcholine receptor M3 (Homo sapiens) (UniProt P20309). Nature of the experiment: NVS_GPCR_hM3: NovaScreen (NVS) G Protein-Coupled Receptor Assay for human Muscarinic, M3 Receptor (AID 2283272). An outline of the steps:
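Radioligand displacement binding on human M3 receptor in CHO-derived membranes, 1 h incubation, filter-based scintillation counting. Primary screen in duplicate at 25 uM; actives followed up in concentration series; loss of signal versus DMSO.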

The target in experiment [6] is Muscarinic acetylcholine receptor M2 (Homo sapiens) (UniProt P08172). Nature of the experiment: NVS_GPCR_hM2: NovaScreen (NVS) G Protein-Coupled Receptor Assay for human Muscarinic, M2 Receptor (AID 2283273). An outline of the steps: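 Filter-based radiodetection read bound radioligand 1 h after dosing CHO-derived membrane protein. Single-concentration duplicates (25 uM) first, then concentration-response for actives; signal loss versus DMSO scored.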

The target in experiment [7] is human Muscarinic, M4 Receptor, CHRM4 (gene 1132) (UniProt P08173). Nature of the experiment: NVS_GPCR_hM4: NovaScreen (NVS) G Protein-Coupled Receptor Assay for human Muscarinic, M4 Receptor (AID 2283274). An outline of the steps: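 Filter-based scintillation counting of radioligand bound to CHO-expressed human M4 preparations after 1 h; loss of signal fitted versus DMSO. Initial duplicate testing at 25 uM, concentration-response follow-up for actives.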

The target in experiment [8] is Muscarinic acetylcholine receptor M5 (Homo sapiens) (UniProt P08912). Nature of the experiment: NVS_GPCR_hM5: NovaScreen (NVS) G Protein-Coupled Receptor Assay for human Muscarinic, M5 Receptor (AID 2283275). An outline of the steps: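 Chemicals passing a primary duplicate screen at 25 uM were run as singleton concentration series, maximum 50 uM. Displacement of a specific radioligand from CHO-extracted receptor was read by filter scintillation after 1 h, relative to DMSO.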

For experiment [9], the target named is human Neuropeptide Receptor Y1 (NPY1), NPY1R (gene 4886) (UniProt P25929). Nature of the experiment: NVS_GPCR_hNPY1: NovaScreen (NVS) G Protein-Coupled Receptor Assay for human Neuropeptide Receptor Y1 (NPY1) (AID 2283276). An outline of the steps: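 Displacement of specific radioligand from NPY1 receptor of SK-N-MC origin, read by filtration and scintillation after 1 h. Compounds first tested at 25 uM in duplicate, then actives in concentration series; signal loss relative to DMSO.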

Experiment [10] addresses human Neurokinin, NK2 Receptor, TACR2 (gene 6865) (UniProt P21452). Put plainly: NVS_GPCR_hNK2: NovaScreen (NVS) G Protein-Coupled Receptor Assay for human Neurokinin, NK2 Receptor (AID 2283278).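 Note: actives reduce bound radioligand signal relative to DMSO baseline.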 An outline of the steps:
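CHO-derived membrane protein, radioligand displacement, filter scintillation read at 4 h post-dose. Single-point 25 uM in duplicate, then concentration series for actives; DMSO as negative control.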

Experiment [11] deals with human Neurotensin Receptor (NTS), NTSR1 (gene 4923) (UniProt P30989). Put plainly: NVS_GPCR_hNTS: NovaScreen (NVS) G Protein-Coupled Receptor Assay for human Neurotensin Receptor (NTS) (AID 2283279). An outline of the steps:
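Compounds competed with a radiolabelled ligand for binding to CHO-derived human neurotensin receptor; bound signal counted after filtration, 1 h. Screened first at a single concentration of 25 uM in duplicate, then concentration series to 50 uM maximum for actives.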

For experiment [12], the target named is human Vasopressin 1A Receptor (V1A), AVPR1A (gene 552) (UniProt P37288). Put plainly: NVS_GPCR_hV1A: NovaScreen (NVS) G Protein-Coupled Receptor Assay for human Vasopressin 1A Receptor (V1A) (AID 2283284). An outline of the steps:
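Single-concentration duplicate screen at 25 uM, with concentration-response follow-up (top 50 uM) for actives. The assay measured displacement of a radioligand from human platelet-derived receptor after 1.5 h, detected by filtration and scintillation counting.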

In experiment [13] the target is mouse Cholecystokinin, CCK1 Receptor (CCKA), Cckar (gene 12425) (UniProt O08786). Put plainly: NVS_GPCR_mCCKAPeripheral: NovaScreen (NVS) G Protein-Coupled Receptor Assay for mouse Cholecystokinin, CCK1 Receptor (CCKA) (AID 2283285). An outline of the steps:
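Chemicals were first screened in duplicate at 25 uM, with those meeting threshold (e.g., 30% inhibition) retested in singleton concentration series to 50 uM maximum. Binding of radioligand to mouse pancreatic membranes was read after 2 h by filtration and scintillation counting.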

Experiment [14] deals with guinea pig Serotonin, 5-Hydroxytryptamine Receptor 4 (5HT4), HTR4 (gene 100135548) (UniProt O70528). Put plainly: NVS_GPCR_g5HT4: NovaScreen (NVS) G Protein-Coupled Receptor Assay for guinea pig Serotonin, 5-Hydroxytryptamine Receptor 4 (5HT4) (AID 2283294). An outline of the steps:
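Compounds first screened in duplicate at 25 uM, actives followed up in concentration series. Binding measured as displacement of specific radioligand from guinea pig striatal membranes, 1 h, filter-based scintillation read-out versus DMSO baseline.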

The target of experiment [15] is rat Serotonin, 5-Hydroxytryptamine Receptor 1 (5HT1), Non-Selective Binding, Htr1a (gene 24473) (UniProt P19327). Put plainly: NVS_GPCR_r5HT1_NonSelective: NovaScreen (NVS) G Protein-Coupled Receptor Assay for rat Serotonin, 5-Hydroxytryptamine Receptor 1 (5HT1), Non-Selective Binding (AID 2283286). An outline of the steps:
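Binding of a radioligand to rat cortex membranes is read by filtration and scintillation counting after 1 h. Compounds were screened at 25 uM in duplicate. Actives were then titrated to a top of 50 uM. DMSO is the baseline.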

The target of experiment [16] is rat Adrenergic, Alpha 1, Non-selective Receptor (Adra1), Adra1a (gene 29412) (UniProt P43140). Put plainly: NVS_GPCR_rAdra1_NonSelective: NovaScreen (NVS) G Protein-Coupled Receptor Assay for rat Adrenergic, Alpha 1, Non-selective Receptor (Adra1) (AID 2283289). An outline of the steps: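 Chemicals first screened in duplicate at 25 uM, then actives tested in concentration series up to 50 uM. Binding measured as displacement of radioligand from rat forebrain membrane receptors, 1 h, filtration with scintillation readout; DMSO baseline.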

For experiment [17], the target named is human Opioid Receptor Delta 1 (Opiate D1), OPRD1 (gene 4985) (UniProt P41143). Nature of the experiment: NVS_GPCR_hOpiate_D1: NovaScreen (NVS) G Protein-Coupled Receptor Assay for human Opioid Receptor Delta 1 (Opiate D1) (AID 2283280). An outline of the steps:
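Membrane preparations from CHO cells bearing the human receptor were incubated 1 h with test chemical, and bound radioligand was counted after filtration. Actives from 25 uM duplicate screening were retested in concentration-response.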

Sequence of rat Adrenergic, Alpha 1, Non-selective Receptor (Adra1), Adra1a (gene 29412) (P43140 whole entry, looked up): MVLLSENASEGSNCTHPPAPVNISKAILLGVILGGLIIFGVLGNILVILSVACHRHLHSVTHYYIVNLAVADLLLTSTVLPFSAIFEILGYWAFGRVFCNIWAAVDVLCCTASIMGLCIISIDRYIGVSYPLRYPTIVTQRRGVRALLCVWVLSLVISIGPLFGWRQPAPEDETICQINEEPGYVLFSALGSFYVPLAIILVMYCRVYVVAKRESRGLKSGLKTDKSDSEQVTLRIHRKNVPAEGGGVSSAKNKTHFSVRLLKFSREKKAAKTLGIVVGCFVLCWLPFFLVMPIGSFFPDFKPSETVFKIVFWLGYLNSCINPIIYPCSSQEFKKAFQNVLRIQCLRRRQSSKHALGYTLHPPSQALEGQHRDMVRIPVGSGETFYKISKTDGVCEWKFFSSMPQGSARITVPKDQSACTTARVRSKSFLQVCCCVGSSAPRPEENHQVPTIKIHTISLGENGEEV
Sequence of human Vasopressin 1A Receptor (V1A), AVPR1A (gene 552) (P37288 whole entry, looked up): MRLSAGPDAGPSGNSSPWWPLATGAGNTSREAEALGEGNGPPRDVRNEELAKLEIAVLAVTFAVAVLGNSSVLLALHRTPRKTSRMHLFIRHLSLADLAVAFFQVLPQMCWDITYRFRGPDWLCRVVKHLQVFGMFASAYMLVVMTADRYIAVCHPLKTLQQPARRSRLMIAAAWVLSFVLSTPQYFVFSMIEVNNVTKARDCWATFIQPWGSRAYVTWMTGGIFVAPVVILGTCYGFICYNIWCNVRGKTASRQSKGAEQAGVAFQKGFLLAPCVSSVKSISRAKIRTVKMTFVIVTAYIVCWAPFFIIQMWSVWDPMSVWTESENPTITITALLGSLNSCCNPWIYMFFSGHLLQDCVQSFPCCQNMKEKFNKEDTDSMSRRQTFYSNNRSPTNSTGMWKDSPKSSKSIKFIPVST
Sequence of human Thromboxane A2 Receptor (TXA2), TBXA2R (gene 6915) (P21731 whole entry, looked up): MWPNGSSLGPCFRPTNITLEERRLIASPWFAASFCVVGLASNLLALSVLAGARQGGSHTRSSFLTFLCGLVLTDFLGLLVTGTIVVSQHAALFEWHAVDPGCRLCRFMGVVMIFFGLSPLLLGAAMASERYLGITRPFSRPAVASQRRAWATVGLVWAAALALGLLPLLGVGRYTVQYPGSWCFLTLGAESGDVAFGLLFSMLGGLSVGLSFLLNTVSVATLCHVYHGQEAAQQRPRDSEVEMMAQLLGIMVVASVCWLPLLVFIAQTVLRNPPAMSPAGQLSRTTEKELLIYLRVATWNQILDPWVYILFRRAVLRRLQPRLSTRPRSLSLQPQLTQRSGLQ
Sequence of guinea pig Serotonin, 5-Hydroxytryptamine Receptor 4 (5HT4), HTR4 (gene 100135548) (O70528 whole entry, looked up): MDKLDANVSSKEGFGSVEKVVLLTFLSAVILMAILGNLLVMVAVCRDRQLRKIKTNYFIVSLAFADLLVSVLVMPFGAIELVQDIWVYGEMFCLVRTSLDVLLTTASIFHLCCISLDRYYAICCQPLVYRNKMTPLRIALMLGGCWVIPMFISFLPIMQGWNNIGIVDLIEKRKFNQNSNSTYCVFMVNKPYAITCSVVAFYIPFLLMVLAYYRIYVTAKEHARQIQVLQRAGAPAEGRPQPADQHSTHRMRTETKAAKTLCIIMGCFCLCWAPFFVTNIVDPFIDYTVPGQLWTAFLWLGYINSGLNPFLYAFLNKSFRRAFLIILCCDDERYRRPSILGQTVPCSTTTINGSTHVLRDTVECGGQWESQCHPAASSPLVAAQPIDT
Sequence of human Muscarinic, M4 Receptor, CHRM4 (gene 1132) (P08173 whole entry, looked up): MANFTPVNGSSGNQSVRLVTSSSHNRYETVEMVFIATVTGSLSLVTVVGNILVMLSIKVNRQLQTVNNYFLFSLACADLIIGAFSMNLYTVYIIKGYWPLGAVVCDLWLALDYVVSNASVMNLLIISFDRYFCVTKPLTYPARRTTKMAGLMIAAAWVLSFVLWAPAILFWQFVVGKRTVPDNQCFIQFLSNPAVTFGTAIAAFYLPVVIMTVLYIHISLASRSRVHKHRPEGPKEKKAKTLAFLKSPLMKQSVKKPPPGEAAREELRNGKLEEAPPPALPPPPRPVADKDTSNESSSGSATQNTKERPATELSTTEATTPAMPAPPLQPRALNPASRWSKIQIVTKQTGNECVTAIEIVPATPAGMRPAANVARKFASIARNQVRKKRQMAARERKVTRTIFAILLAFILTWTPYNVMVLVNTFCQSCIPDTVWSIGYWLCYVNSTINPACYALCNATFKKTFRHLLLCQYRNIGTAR
Sequence of Muscarinic acetylcholine receptor M2 (Homo sapiens) (P08172 whole entry, looked up): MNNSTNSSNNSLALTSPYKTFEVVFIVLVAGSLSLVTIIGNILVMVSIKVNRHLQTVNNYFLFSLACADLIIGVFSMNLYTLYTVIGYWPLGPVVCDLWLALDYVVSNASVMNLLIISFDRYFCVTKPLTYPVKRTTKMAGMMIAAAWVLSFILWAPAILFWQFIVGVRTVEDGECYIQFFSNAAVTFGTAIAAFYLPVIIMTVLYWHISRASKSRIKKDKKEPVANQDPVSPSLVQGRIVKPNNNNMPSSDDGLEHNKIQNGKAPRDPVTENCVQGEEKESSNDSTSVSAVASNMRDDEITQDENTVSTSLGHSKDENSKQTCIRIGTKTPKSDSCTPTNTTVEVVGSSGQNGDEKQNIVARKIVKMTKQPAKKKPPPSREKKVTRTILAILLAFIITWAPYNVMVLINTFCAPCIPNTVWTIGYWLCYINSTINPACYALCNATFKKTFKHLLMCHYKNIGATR
Sequence of Muscarinic acetylcholine receptor M5 (Homo sapiens) (P08912 whole entry, looked up): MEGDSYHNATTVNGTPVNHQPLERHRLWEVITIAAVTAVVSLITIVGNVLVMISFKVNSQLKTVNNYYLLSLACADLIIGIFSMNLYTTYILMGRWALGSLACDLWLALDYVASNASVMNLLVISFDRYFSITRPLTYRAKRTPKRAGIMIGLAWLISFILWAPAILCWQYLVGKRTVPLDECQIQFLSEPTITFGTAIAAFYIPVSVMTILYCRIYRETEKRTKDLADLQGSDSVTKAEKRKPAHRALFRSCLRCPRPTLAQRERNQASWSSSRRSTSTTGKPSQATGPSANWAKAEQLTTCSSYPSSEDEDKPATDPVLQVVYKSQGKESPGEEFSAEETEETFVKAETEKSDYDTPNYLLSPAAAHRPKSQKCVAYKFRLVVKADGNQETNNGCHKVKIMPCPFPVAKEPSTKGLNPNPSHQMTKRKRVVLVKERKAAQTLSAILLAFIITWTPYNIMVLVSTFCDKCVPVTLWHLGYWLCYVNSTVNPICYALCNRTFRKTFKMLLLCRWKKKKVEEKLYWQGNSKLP
Sequence of human Opioid Receptor Mu (Opiate Mu), OPRM1 (gene 4988) (P35372 whole entry, looked up): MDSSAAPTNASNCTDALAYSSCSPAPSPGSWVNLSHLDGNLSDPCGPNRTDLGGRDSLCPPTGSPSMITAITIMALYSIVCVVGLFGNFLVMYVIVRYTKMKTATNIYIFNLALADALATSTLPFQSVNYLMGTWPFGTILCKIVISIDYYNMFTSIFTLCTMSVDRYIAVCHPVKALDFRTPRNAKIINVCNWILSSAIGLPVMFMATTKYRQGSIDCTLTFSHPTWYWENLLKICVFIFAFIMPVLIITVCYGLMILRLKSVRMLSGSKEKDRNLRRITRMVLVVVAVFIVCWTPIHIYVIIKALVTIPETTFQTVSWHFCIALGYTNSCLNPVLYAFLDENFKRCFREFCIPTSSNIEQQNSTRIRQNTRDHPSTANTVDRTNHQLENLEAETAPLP
Sequence of human Neurokinin, NK2 Receptor, TACR2 (gene 6865) (P21452 whole entry, looked up): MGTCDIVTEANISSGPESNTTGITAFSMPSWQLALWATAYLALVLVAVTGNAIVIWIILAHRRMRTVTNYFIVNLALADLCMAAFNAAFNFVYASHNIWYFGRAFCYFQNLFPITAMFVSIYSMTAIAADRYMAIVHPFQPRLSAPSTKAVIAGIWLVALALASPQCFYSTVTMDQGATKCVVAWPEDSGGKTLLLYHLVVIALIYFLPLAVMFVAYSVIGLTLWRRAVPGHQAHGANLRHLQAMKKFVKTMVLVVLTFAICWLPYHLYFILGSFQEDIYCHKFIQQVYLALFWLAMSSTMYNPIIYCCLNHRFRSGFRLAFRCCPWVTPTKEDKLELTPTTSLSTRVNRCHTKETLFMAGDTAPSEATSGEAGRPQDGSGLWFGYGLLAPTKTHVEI
Sequence of Neuropeptide Y receptor type 2 (Homo sapiens) (P49146 whole entry, looked up): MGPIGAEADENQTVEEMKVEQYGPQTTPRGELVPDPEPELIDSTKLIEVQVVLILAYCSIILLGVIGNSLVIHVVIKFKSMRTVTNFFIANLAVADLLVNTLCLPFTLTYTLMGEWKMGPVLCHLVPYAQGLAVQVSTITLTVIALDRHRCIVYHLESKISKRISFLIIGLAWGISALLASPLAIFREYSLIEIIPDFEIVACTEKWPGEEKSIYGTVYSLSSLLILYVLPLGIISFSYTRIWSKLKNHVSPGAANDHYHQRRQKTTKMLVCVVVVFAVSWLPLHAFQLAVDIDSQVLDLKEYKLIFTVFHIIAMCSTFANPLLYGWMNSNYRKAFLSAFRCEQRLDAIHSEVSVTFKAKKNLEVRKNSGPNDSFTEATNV
Sequence of Muscarinic acetylcholine receptor M3 (Homo sapiens) (P20309 whole entry, looked up): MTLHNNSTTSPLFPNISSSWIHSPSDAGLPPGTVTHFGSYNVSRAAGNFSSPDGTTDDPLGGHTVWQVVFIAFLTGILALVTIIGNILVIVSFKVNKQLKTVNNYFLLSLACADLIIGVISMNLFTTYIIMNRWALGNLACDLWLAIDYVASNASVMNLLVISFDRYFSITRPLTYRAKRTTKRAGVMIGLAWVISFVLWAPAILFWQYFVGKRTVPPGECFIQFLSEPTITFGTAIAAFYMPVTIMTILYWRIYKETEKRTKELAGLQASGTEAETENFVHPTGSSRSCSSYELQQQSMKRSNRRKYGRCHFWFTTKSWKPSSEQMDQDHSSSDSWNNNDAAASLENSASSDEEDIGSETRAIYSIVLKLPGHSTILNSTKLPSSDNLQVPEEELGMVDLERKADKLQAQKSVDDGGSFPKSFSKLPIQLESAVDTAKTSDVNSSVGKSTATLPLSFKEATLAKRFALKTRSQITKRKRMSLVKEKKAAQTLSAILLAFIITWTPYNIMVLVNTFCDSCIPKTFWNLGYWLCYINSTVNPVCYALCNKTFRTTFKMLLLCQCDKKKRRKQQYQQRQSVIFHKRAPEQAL

In the case of `CO[C@H]1/C=C/O[C@@]2(C)Oc3c(C)c(O)c4c(O)c(c(/C=N/N5CCN(C)CC5)c(O)c4c3C2=O)NC(=O)/C(C)=C\C=C\[C@H](C)[C@H](O)[C@@H](C)[C@@H](O)[C@@H](C)[C@H](OC(C)=O)[C@@H]1C`, the AC50 in [1] is 0.0867 µM (active). Further, the call in experiment [2] was inactive.
Turning to `CCCCCCCCCCCO`, the compound was called inactive in experiment [1].
Consider `Clc1ccccc1C(c1ccccc1)(c1ccccc1)n1ccnc1`, for which the AC50 in experiment [3] is 0.621 µM (active). The call in experiment [4] was inactive.
Turning to `CCCCCCCCCCCC[N+](C)(C)C`, the half-maximal activity concentration (AC50) is 3.43 µM (active) in experiment [5]; 1.39 µM (active) in experiment [6]; 2.77 µM (active) in [7]; 1.93 µM (active) in experiment [8]; 16 µM (active) in [9]; 38.9 µM (active) in [1]. Besides, the AC50 was 18.6 µM (active) in [10]; 11.7 µM (active) in experiment [11]; 20.6 µM (active) in experiment [13]; 9.15 µM (active) in [3]; 17.9 µM (active) in experiment [14]. For the same compound, the compound was classed as inactive in experiment [12] and in [4].
For `CC[C@@H]1C[C@H](N(Cc2cc(C(F)(F)F)cc(C(F)(F)F)c2)C(C)=O)c2cc(C(F)(F)F)ccc2N1C(=O)OC(C)C`, the outcome in experiment [15] and in [3] was inactive.
For `Clc1cc(Cl)c2c(c1)N=C1CCCCCN1C2`, the AC50 in [5] is 2.09 µM (active); in experiment [6], 1.17 µM (active); in [7], 1.71 µM (active); in experiment [8], 2.01 µM (active); in experiment [16] it was 6.44 µM (active); in [14], 5.45 µM (active).
For `CCCCCCCCOC(=O)c1cc(O)c(O)c(O)c1`, in experiment [5], the compound was classed as inactive. The half-maximal activity concentration (AC50) in experiment [7] is 8.67 µM (active); in experiment [10], 7.2 µM (active); in [17], 16.4 µM (active); in experiment [4] it was 18 µM (active).
For `O=C1c2ccccc2C(=O)N1CCc1noc(-c2ccc(CN3CCCCCC3)s2)n1`, the AC50 is 3.96 µM (active) in experiment [5]; 2.83 µM (active) in [6]; 7.92 µM (active) in [7]; 7.99 µM (active) in experiment [8]; 12.3 µM (active) in experiment [10]; 3.11 µM (active) in [3]. Moreover, the AC50 is 9.19 µM (active) in [16] and 4 µM (active) in [14].
On to `c1ccc(C[n+]2cccc3ccccc32)cc1`, for which the AC50 is 25 µM (active) in [5]; 9.2 µM (active) in [6]; 16.8 µM (active) in experiment [7]; 11.8 µM (active) in [8]; 11.7 µM (active) in experiment [16]. The compound was classed as inactive in [12].
As to `CN(C[C@@H](CC[N+]12CCC(C3CCCCC3)(CC1)CC2)c1ccc(Cl)c(Cl)c1)C(=O)c1cc(C(F)(F)F)cc(C(F)(F)F)c1`, the AC50 in experiment [10] is 0.0311 µM (active); in experiment [2], 25 µM (active); in [4], 2.11 µM (active); in experiment [14], 8.02 µM (active).
As for `CCN(Cc1cccnc1)C(=O)c1cccc(Cl)c1[C@]1(C)C(=O)N(Cc2ccc(OC)cc2OC)c2ccc(Cl)cc21`, the half-maximal activity concentration (AC50) in experiment [8] is 4.06 µM (active); in experiment [17], 2.01 µM (active); in [2], 6.61 µM (active); in [3], 1.68 µM (active); in experiment [16] it was 11.4 µM (active); in experiment [4], 1.48 µM (active). The AC50 in [14] was 15 µM (active). In experiment [12], the outcome was inactive.

Usually AC50 stands for the concentration at which the activity in the assay is half-maximal.
